# Source: PubChem
# The list is not random: actives were taken first. Their share in the collection is about 19%.
# IL1B secr inh: inhibitors of inflammasome signaling (IL-1 beta secretion); THP-1 LPS/ATP IL-1B secretion, AlphaLISA, 16 h; active compounds read low; activity change, % at 57.5 µM; actives 4.7% (n = 360,000); in the data active = activity change below about -50%; inconclusive = mostly about -30% to -49%; note: % is set by controls: 0 for no effect and ±100 for the full control effect
#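 Secreted IL-1B measured by AlphaLISA bead assay after 16 h compound exposure of THP-1 cells; compounds (final up to 57.5 uM) added 1 h before LPS (250 ng/mL) and ATP (1.25 mM) stimulation; lower signal means less secretion.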
# DT40 TDP1 no CPT: qHTS for Inhibitors of human tyrosyl-DNA phosphodiesterase 1 (TDP1): qHTS in cells in absence of CPT; DT40 Tdp1-/- hTDP1 cells, no CPT, ATP luminescence, 48 h; Potency, µM (titrated, usually from 46.2 µM), inactives show top-dose activity change, negative = growth inhibition, most hits filed as inhibitors; actives 15% (n = 420,000); note: potency is the fitted concentration of half-maximal effect; % is set by controls: 0 for no effect and ±100 for the full control effect; nearly all actives have a fitted effect of over 55% in size
#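 Cells were dispensed at 400 per well, compounds added by pin tool, plates incubated ≥48 hr at 37 °C, then CellTiter-Glo added for 30 min at room temperature before luminescence reading. Line: DT40 Tdp1-/- complemented with hTDP1; camptothecin omitted.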
# MCF10A rereplic: DNA re-replication induction in MCF 10a cells; MCF 10A DNA re-replication, Hoechst nuclear intensity, 48 h; AID 624296; Potency, µM (top dose mostly 46.1 µM), for the others: at the highest dose activity, positive = re-replication, usual class: activators; actives 2.9% (n = 350,000); note: potency is the fitted concentration of half-maximal effect; % of control where 0% means no effect; nearly all actives have a fitted effect of over 50% in size
# Chronic BCR inh: blocks chronic active B-cell receptor signaling; Potency, µM (highest dose often 46.1 µM), inactives show top-dose activity change, negative = inhibition, hits mostly inhibitors; ABC-DLBCL IkBa-CBG/CBR reporter, luminescence ratio, 4 h; actives 0.05% (n = 340,000); active = well fitted inhibition curve with a large enough effect in the signal ratio, with a control signal flat, not every such curve was filed as active; inconclusive = small, poorly fitted or top-dose-only effect, or effect the other way, or a change in a side signal; the % refers to the signal ratio;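 note: potency is the fitted concentration of half-maximal effect; plate controls were basal doxycycline-induced cells for no effect and cells given 10 µM MG132 for full effect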
#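 TMD8 ABC-DLBCL cells carrying doxycycline-inducible green luciferase fused to IkappaBalpha plus unfused red luciferase were exposed to compounds (up to 46 uM) for 4 hrs at 37C. Activity came from the overlap-corrected green/red luminescence ratio.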
# SW480 rereplic: induces DNA re-replication in SW480 colon adenocarcinoma cells. SW480 DNA re-replication, Hoechst DNA content imaging, 48 h. actives 1.8% (n = 340,000). Potency, µM (doses to about 46.1 µM), for the others: at the top dose re-replication activation, actives largely listed as activators; note: potency is the fitted concentration of half-maximal effect; % of control where 0% means no effect; nearly all actives have a fitted effect of over 55% in size
#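 Quantitative HTS format with DMSO vehicle controls; 48 hr drug incubation at 37 C, then 40 min Hoechst staining and scanning imager measurement at 405 nm excitation.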
# DT40 TDP1 CPT: DT40-hTDP1 cell growth loss with CPT | Potency, µM (top dose mostly 46.2 µM), for inactives: at the highest dose activity change, negative = growth inhibition, most hits filed as inhibitors | actives 12% (n = 420,000) | chicken DT40 Tdp1-/-;hTDP1 cells + 20 nM CPT, ATP luminescence, 48 h; note: potency is the fitted concentration of half-maximal effect; % is set by controls: 0 for no effect and ±100 for the full control effect; nearly all actives have a fitted effect of over 55% in size
#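 Chicken DT40 Tdp1-/- cells complemented with human TDP1, 400 cells/well, exposed to compounds plus 20 nM camptothecin for at least 48 h at 37 C; viability read as ATP content by CellTiter-Glo luminescence.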
# * marks the source's active call; other numbers are inactive results; ? = inconclusive; / = no result given; [ ] = remark or other dose. Unless noted, calls come from the whole dose curve; as a rule, active = well fitted curve in the direction sought with a large enough effect; inconclusive = small, poorly fitted or top-dose-only effect, or another doubt; inactive = no such curve, though single readings can be large; an effect the other way counts as inactive or inconclusive.
SMILES,IL1B secr inh,DT40 TDP1 no CPT,MCF10A rereplic,Chronic BCR inh,SW480 rereplic,DT40 TDP1 CPT
O=C1C(Sc2ccccc2)=C[C@@]2(O)CC[C@@H](O)[C@]1(Sc1ccccc1)[C@H]2O,-80.3*,5.8µM*,/,/,/,5.17µM*
COc1ccc2[nH]c(=O)c(C(c3nnnn3CC3CCCO3)N3CCc4ccccc4C3)cc2c1 (configuration not stated),-10.3,-12.9%,2.1%,-7.2%,-11.4%,-23.0%
COc1cccc(C=NC=Nc2cccc(OC)c2)c1,/,-21.7%,/,/,/,0.2%
O=[N+]([O-])c1ccc(/C=N/NC(=S)Nc2ccc(Cl)cc2Cl)s1,25.3,5.17µM*,?,?,20.6µM*,5.8µM*
Cc1ccc(F)c(NC(=O)Nc2ccc3snnc3c2)c1,/,20.6µM*,/,/,/,20.6µM*
CC1(c2nnnn2Cc2ccccc2)CCC(=O)N1Cc1cccc(C(F)(F)F)c1 (configuration not stated),1.8,-22.2%,/,/,/,-1.8%
O=[N+]([O-])c1ccc(N2CCN(c3ccccn3)CC2)c(Cl)c1,-58.7*,?,16.6%,?,0.4%,5.5%
CCS(=O)(=O)NCC(c1ccco1)N1CCN(c2ccc(OC)cc2)CC1 (configuration not stated),/,17.1%,/,?,/,12.3%
CCCCCCCCCCCCC/C=C/[C@@H](O)[C@H](CO)NC(C)=O,/,?,/,/,/,-14.7%[4.12 µM]
Cc1ccc(S(=O)(=O)N2CCCCCC2)cc1[N+](=O)[O-],-6.7,10.3µM*,?,3.2%,-78.8%,?
CCOc1ccc(NC(=O)Cn2cc(C(=O)c3ccc(C)c(C)c3)c(=O)c3cc(OC)c(OC)cc32)cc1,/,-1.0%,/,/,/,-11.8%
O=C(COC(=O)[C@@H]1CCCN1C(=O)c1cccs1)Nc1cccc([N+](=O)[O-])c1,7.0,-3.8%,0.9%,-4.3%,-12.4%,-25.9%
O=C(NCc1cccnc1)C(=O)NCC(c1ccco1)N1CCN(c2ccc(F)cc2)CC1 (configuration not stated),6.5,16.4µM*,-1.6%,-11.5%,-105.7%,23.1µM*
Cc1ccc(-c2csc(NC(=O)CSc3nnc4c(n3)[nH]c3ccccc34)n2)cc1,-5.0,5.8µM*,16.4µM*,0.4%,?,13µM*
Cc1ccc(-n2ncc3c(NCCC4=CCCCC4)ncnc32)cc1,/,?,/,19.0%,/,?
CCc1ccc(NC(=O)CCc2ccc(C)o2)cc1,0.0,-3.0%,16.4µM*,2.3%,?,?
COc1cccc(/C=N/NC(=O)Cn2cnc3c2c(=O)n(C)c(=O)n3C)c1,16.7,?,-7.4%,-0.7%,-6.2%,29.1µM*
Cc1ccc(C)c(NC(=O)CN(C)C(C)C(=O)N2CC(C)CC(C)C2)c1 (configuration not stated),9.9,?,3.7%,0.1%,4.6%,-9.5%
COC(=O)[C@]12CCCCC=C1N(CCc1ccc(OC)c(OC)c1)C(=O)[C@H](CC(=O)N1CCC(c3ccccc3)CC1)C2,-1.1,8.2µM*,/,/,/,8.2µM*
Cc1cc(NC(=O)C2CC(=O)N(c3cccc(Cl)c3)C2)no1 (configuration not stated),19.4,-10.9%,-15.5%,0.6%,-19.2%,-10.4%
CC(=O)Nc1ccc(CN2CCN(C3CCCC3)C(CCO)C2)cc1 (configuration not stated),-19.6,4.5%,2.59µM*,-16.4%,4.1%,4.9%
CC1CCCN(S(=O)(=O)c2ccc(NC(=O)C3CCN(C(=O)c4ccco4)CC3)cc2)C1 (configuration not stated),14.8,13µM*,15.4%,?,0.0%,20.6µM*
